Bioassay records (PubChem BioAssay)
IL-1B inflam inh: inhibitors of inflammasome signaling (IL-1 beta secretion) | THP-1 LPS/ATP IL-1B secretion, AlphaLISA, 16 h; active compounds read low | activity change, % at 57.5 µM | 360,000 compounds, 4.7% hits | AID 743279; in the data active means activity change below about -50%; inconclusive means mostly about -30% to -49%; further: on the % scale 0 is the no-effect control and ±100 the full control effect
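Secreted IL-1B measured by AlphaLISA bead assay after 16 h compound exposure of THP-1 cells; compounds (final up to 57.5 uM) added 1 h before LPS (250 ng/mL) and ATP (1.25 mM) stimulation; lower signal means less secretion.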
TDP1 cell CPT: DT40-hTDP1 cell growth loss with CPT | chicken DT40 Tdp1-/-;hTDP1 cells + 20 nM CPT, ATP luminescence, 48 h | Potency, µM (highest dose often 46.2 µM), for the others: at the top dose activity change, negative = growth inhibition, actives largely listed as inhibitors | 420,000 compounds, 12% hits | AID 686979; further: potency means the concentration at half of the fitted maximal effect; on the % scale 0 is the no-effect control and ±100 the full control effect; nearly all actives have a fitted effect of over 55% in size
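Chicken DT40 Tdp1-/- cells stably complemented with human TDP1 were seeded at 400 cells/well in medium containing 20 nM camptothecin, exposed to pin-transferred compounds, and grown at 37 °C for at least 48 hr. Viability was read as ATP luminescence.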
HepG2 tox: kills HepG2 cells in TGF-b inhibitor counter-screen; HepG2 CAGA-GFP viability, ATP luminescence, 18 h; Potency, µM (doses to about 46.1 µM), for inactives: at the top dose activity change, negative = cytotoxicity, hits mostly cytotoxic; 410,000 compounds, 0.76% hits; AID 588856; further: potency means the concentration at half of the fitted maximal effect
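CellTiter-Glo luminescence gave cytotoxicity after 18 hours at 37 degrees C. The cells were HepG2 CAGA-GFP in 1% FBS DMEM, stimulated with 500 pg/mL TGF-beta after compound addition. %Activity was normalised to no-cell wells (complete cell-killing) and DMSO (no toxicity), and curves were fitted and classified.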
TDP1 cell noCPT: qHTS for Inhibitors of human tyrosyl-DNA phosphodiesterase 1 (TDP1): qHTS in cells in absence of CPT; 420,000 compounds, 15% hits; DT40 Tdp1-/- hTDP1 cells, no CPT, ATP luminescence, 48 h; Potency, µM (top dose mostly 46.2 µM), without a hit: at the highest dose activity change, negative = growth inhibition, most hits filed as inhibitors; further: potency means the concentration at half of the fitted maximal effect; on the % scale 0 is the no-effect control and ±100 the full control effect; nearly all actives have a fitted effect of over 55% in size
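A cellular qHTS used chicken DT40 cells lacking endogenous Tdp1 but carrying stably transfected human TDP1. Compounds were applied without camptothecin, and cell growth kinetics were judged by ATP-dependent luminescence after ≥48 hr.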
TGFb SMAD3 inh: blocks TGF-b signaling. AID 588855. Potency, µM (series often up to 46.1 µM), inactives show at the highest dose activity, negative = inhibition, hits mostly inhibitors. 410,000 compounds, 1.2% hits. HepG2 CAGA-GFP TGF-b/SMAD3 reporter, GFP fluorescence, 18 h; TGF-beta stimulated, 500 pg/mL final; further: potency means the concentration at half of the fitted maximal effect; on the % scale 0 is the no-effect control and ±100 the full control effect; nearly all actives have a fitted effect of over 65% in size
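Inhibition was scored as loss of TGF-beta-induced (500 pg/mL final, 18 hours, 37 degrees C) GFP in HEPG2 cells carrying a CAGA-GFP reporter, in DMEM with 1% FBS. Well GFP was summed per cell; Activity was normalised to unstimulated and stimulated DMSO wells, then concentration-response fitting.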
TDP1 inh: TDP1 (human) enzyme inhibition; Q9NUW8; recombinant TDP1, AlphaScreen DNA substrate cleavage; Potency, µM (top dose mostly 130 µM), inactives show top-dose activity change, negative = inhibition, hits mostly inhibitors; 350,000 compounds, 0.28% hits; AID 485290; further: potency means the concentration at half of the fitted maximal effect; on the % scale 0 is the no-effect control and ±100 the full control effect; nearly all actives have a fitted effect of over 40% in size
Target sequence (Q9NUW8 whole entry, looked up): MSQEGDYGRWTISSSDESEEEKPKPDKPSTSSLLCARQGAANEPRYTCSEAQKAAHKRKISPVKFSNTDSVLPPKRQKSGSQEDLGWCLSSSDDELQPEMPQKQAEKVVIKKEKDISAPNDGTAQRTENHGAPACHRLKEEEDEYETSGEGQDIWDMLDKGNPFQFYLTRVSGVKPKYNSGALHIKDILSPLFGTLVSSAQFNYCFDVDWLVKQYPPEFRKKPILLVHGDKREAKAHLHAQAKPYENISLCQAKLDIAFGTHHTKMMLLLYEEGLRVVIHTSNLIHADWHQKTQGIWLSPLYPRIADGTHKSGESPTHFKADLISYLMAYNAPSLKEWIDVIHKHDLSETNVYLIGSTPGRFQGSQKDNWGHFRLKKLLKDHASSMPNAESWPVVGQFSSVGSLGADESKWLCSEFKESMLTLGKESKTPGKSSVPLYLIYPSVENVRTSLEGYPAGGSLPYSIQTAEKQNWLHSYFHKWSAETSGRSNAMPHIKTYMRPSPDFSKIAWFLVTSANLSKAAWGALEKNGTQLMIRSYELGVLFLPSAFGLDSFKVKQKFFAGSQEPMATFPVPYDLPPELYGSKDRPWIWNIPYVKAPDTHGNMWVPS
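Here, a 5' biotin and 3' phosphotyrosine-FITC DNA oligonucleotide reports Tdp1 activity: intact substrate bridges AlphaScreen beads, while cleavage leaves a 3' phosphate and drops signal. All incubations at room temperature.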
* hit, by the source's call; ? = inconclusive; nt = not tested or not shown. In the library only some 18% were active in any assay of this set; here they are far more common. Unless noted, the call rests on the fitted dose curve; in most records, active means well fitted curve in the direction sought with a large enough effect; inconclusive means small, poorly fitted or top-dose-only effect, or another doubt; inactive means no such curve, though single readings can be large; an effect the other way counts as inactive or inconclusive.

SMILES	IL-1B inflam inh	TDP1 cell CPT	HepG2 tox	TDP1 cell noCPT	TGFb SMAD3 inh	TDP1 inh
CC(=O)c1cccc(S(=O)(=O)N2CCCC(c3nc4c(nnn4Cc4ccccc4Cl)c(=O)[nH]3)C2)c1 (stereo unspecified)	-70*	-18%	-2%	-27%	1%	5%
COCCNC(=O)c1cccc(OC2CCN(Cc3cccc(SC)c3)CC2)c1	?	?	3%	16µM*	-3%	3%
CSc1ccccc1-n1nnnc1SCC(=O)Nc1cc(C)ccc1C	-51*	-18%	-20%	?	0%	7%
CCN(CC)CCN(C(=O)/C=C/c1cccs1)c1nc2ccc(OC)cc2s1	11	2%	7%	0%	-11%	nt
Cc1cccc(N=C2NC(=O)/C(=C/c3cccs3)S2)c1	-8	11%	-20%	?	2%	0%
CC(=O)NC(CC(=O)OCC(=O)N1CCN(S(=O)(=O)c2ccc(Cl)cc2)CC1)c1ccccc1 (stereo unspecified)	12	-2%	7%	-16%	0%	nt
COc1ccc(C(=O)N/N=C/c2ccc3cccc(O)c3n2)cc1	-27	?	-28%	5.2µM*	-9%	0%
CC1(C)CCC[C@]2(C)[C@H]3CC(=O)O[C@]3(C)CC[C@@H]12	3	7%	4%	-26%	1%	6%
COc1cccc(C2c3c(oc4cc(C)cc(C)c4c3=O)C(=O)N2CCc2ccc(OC)c(OC)c2)c1 (stereo unspecified)	nt	-31%	10%	4%	4%	7%
C=C1[C@H](CO)[C@@H](O)C[C@@H]1n1cnc2c(=O)[nH]c(N)nc21	nt	0.0084µM*	nt	0.0053µM*	nt	nt
C[N+](C)(C)c1ccc(/C=C2\C=Cc3ccccc32)cc1	nt	?	-31%	?	11%	nt
COCCCNC(=O)c1ccc(Cn2c(SCc3ccc(F)cc3)nc3cccnc32)cc1	nt	?	-42%	15µM*	4%	1%
COC(=O)C1=C(C)N(Cc2ccccc2)C(=NCCCCO)N[C@H]1c1ccccc1	2	?	-17%	?	-24%	nt
COc1cccc(C(=O)NCCSc2c(-c3ccc(F)cc3)[nH]c3ccccc23)c1OC	nt	16µM*	-29%	13µM*	?	9%
CCOC(=O)CC1C(=O)NCCN1C(=O)Nc1ccccc1 (stereo unspecified)	19	3%	8%	-3%	15%	8%
Cc1cccc(NC(=O)CCc2ccccc2)c1	-14	-13%	-29%	-3%	-6%	5%
Cc1cccc(OCCNC(=O)c2ccc(Oc3ccc(C(F)(F)F)cc3[N+](=O)[O-])cc2)c1	-5	-7%	-6%	-22%	-16%	10%
CCCNC(=O)C1(CC2CC(c3ccccc3)=NO2)CCN(C(=O)C2CCCC2)CC1 (stereo unspecified)	-25	-2%	4%	-7%	?	-3%
CSc1ccccc1NC(=O)Cn1c([N+](=O)[O-])cnc1C	38	20%	4%	13%	0%	nt
O=C(Nc1ccc(Cl)cc1)Nc1cccc2nsnc12	?	?	-20%	29µM*	6%	nt
Cc1ccc(N2CCOCC2)c2c1C(=O)c1ccccc1C2=O	?	?	-30%	16µM*	8%	3%
Cc1ccccc1N(C(=O)c1snc(C(N)=O)c1N)C(C(=O)NCc1ccccc1)c1ccc(O)cc1 (stereo unspecified)	-100*	23µM*	-38%	26µM*	?	nt
CC1CC(C)CN(C(=O)COC(=O)COc2ccc(C#N)cc2)C1 (stereo unspecified)	9	-14%	0%	-16%	2%	0%
O=C(C1CCCN(S(=O)(=O)c2ccc(Br)s2)C1)N1CCN(c2ccc(F)cc2)CC1 (stereo unspecified)	nt	18µM*	-3%	12µM*	-14%	2%
CCN(CC)CCN(Cc1cc2cc3c(cc2[nH]c1=O)OCCO3)C(=S)NCCCN(C)C	-17	5%	-13%	11%	-3%	nt
SMILES	IL-1B inflam inh	TDP1 cell CPT	HepG2 tox	TDP1 cell noCPT	TGFb SMAD3 inh	TDP1 inh
Oc1cccc(CN2CCOCC2)c1O	-5	26µM*	-2%	?	-12%	nt
COc1ccc(CCNc2ccc(C(CC(N)=O)NC(=O)Cc3cccc4ccccc34)cc2[N+](=O)[O-])cc1 (stereo unspecified)	-3	23µM*	10%	?	8%	6%
CCCCN1C2=C(C(=O)CCC2)C(c2ccc(Cl)c(Cl)c2)C2=C1c1ccccc1C2=O (stereo unspecified)	-11	16µM*	-4%	?	4%	2%
O=C(c1cccc([N+](=O)[O-])c1)N1CCN(c2ccc(N3CCOCC3)nn2)CC1	14	6%	-16%	-4%	-19%	-7%
Cc1ccc(-c2cnc(C(O)c3c(C)cccc3C)[nH]2)cc1 (stereo unspecified)	5	-25%	9%	-26%	0%	nt
COc1ccc(CCN(C(=O)C(F)(F)F)C(C(=O)NC2CCCC2)c2cccs2)cc1OC (stereo unspecified)	-20	7.3µM*	7%	1.8µM*	-14%	0%
CCN1CCCC1CN(Cc1cc2cc(C)ccc2[nH]c1=O)C(=O)Nc1ccccc1OC (stereo unspecified)	-12	?	-38%	21µM*	5%	0%
COc1cccc(N(CC(=O)NC2CCCCC2)C(=O)Cn2nnc(-c3ccc(C)o3)n2)c1	-7	-4%	2%	-5%	7%	9%
O=C(NCc1ccccn1)C1CCN(C(=O)c2cc3sccc3n2Cc2ccc(F)cc2)CC1	24	?	-23%	23µM*	?	5%
Cc1cc(C)cc(NC(=O)C2CCCN2S(=O)(=O)c2ccc3nc(-c4ccccc4)[nH]c3c2)c1 (stereo unspecified)	nt	?	-29%	15µM*	?	5%
O=C(CN1CCN(c2cccc(C(F)(F)F)c2)CC1)NCc1ccccc1	-55*	-9%	-15%	?	19%	1%
COc1ccc(O)c(/C=C(\C#N)C(=O)Nc2ccccn2)c1	20	-5%	-29%	-2%	22%	nt
O=C(CSc1n[nH]c(-c2ccccc2)n1)N1CCN(c2ccccc2F)CC1	nt	?	-10%	?	-12%	5%
